VCAM1 TNFa pot = enhances TNF alpha induced VCAM1 expression in HUVEC; HUVEC TNFa-stimulated VCAM-1 immunofluorescence, high-content imaging; scaled per plate to unstimulated/TNFa-only wells; activation, % at 2 µM; 93,000 compounds, 0.19% hits; AID 808;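 active = activation above the screen mean plus 3 SD, with well images confirming the hit on visual review, cut at about 28% in these data, passing the limit was not always enough; inconclusive = activation above that limit but images do not confirm it; inactive = activation not above that limit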;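 note: signal is the number of cytoplasmic VCAM-1 stained grains per positive cell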
VCAM1 pot conf = potentiators of TNFa-induced VCAM1 expression, confirmation, imaging, HUVEC, triplicate retest | shares compounds with VCAM1 TNFa pot | activation, % at 2 µM | HUVEC TNFa-stimulated VCAM-1 immunofluorescence imaging | 230 tested, under 10 active;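 active = activation above 30% in triplicate retests at 2 µM, then confirmed by visual review of the well images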
Numbers stand for hits; 0 = inactive; ? = inconclusive. The full list was thinned out, with hits kept by preference.

SMILES	VCAM1 TNFa pot	others
Cc1ccc(C2(O)CC(C)N(C)CC2C)cc1 (stereo not given)	0
CNP1(NC)=NC(C(F)(F)F)=NC(C(F)(F)F)=N1	0
CCC12CN3CCN(CC(C3)/C1=N\O)C2	0
O=c1[nH]c(=S)n(CCC2=CCCCC2)c(O)c1C=NCCCn1ccnc1	0
CCOC(=O)c1[nH]c(C)c(C(=O)N2CCC3(CC2)OCCO3)c1C	117	VCAM1 pot conf=0
C=CCOC(=O)C1=C(C)OC(N)=C(C#N)C12C(=O)N(CN1CCOCC1)c1ccccc12 (stereo not given)	0
CCN1CCN(C(=O)COc2cc(=O)n(CC)c3ccccc23)CC1	0
O=C(Nc1ccccc1OC(=O)N1CCOCC1)N1CCOCC1	0
C=CCn1c(O)c(C(C)=NCc2cc(OC)cc(OC)c2)c(=O)[nH]c1=O	0
CSc1ccc(CNC2CN3CCC2CC3)cc1 (stereo not given)	0

Bioassay records from PubChem BioAssay.
